Experimental data from PubChem BioAssay AID1159580 (chemical genetic matrix, 2015).
Among all 5,500 compounds or so, about 2,000 (36%) were called active. Another 18% or so got no clear call; they are omitted. Rule as the data show it: active = normalized growth mostly below about 0.91 (no sharp cut-off); inconclusive = no clear call, values can overlap the other calls; inactive = mostly above about 0.92. This is one part of the list.

Experiment: chemical genetic growth profiling, strain panel (AID 1159580);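 also: tested at 20 µM; growth read once vehicle control cultures reached saturation at 30 °C; 1 = growth at the plate median or of vehicle wells; lower values mean less growth of the strain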
Conditions: S. cerevisiae deletion strains, growth OD
[1] = locus YAL040C, strain CLN3, stronger effect = lower value
[2] = locus YCL061C, strain MRC1 (second series), stronger effect = lower value
[3] = locus YER002W, strain NOP16, stronger effect = lower value
[4] = locus YGR078C, strain PAC10, stronger effect = lower value
[5] = locus YNL175C, strain NOP13, stronger effect = lower value
[6] = locus YNL197C, strain WHI3, stronger effect = lower value
[7] = locus YNL224C, strain SQS1, stronger effect = lower value
[8] = locus YOR083W, strain WHI5 (second series), stronger effect = lower value

Measured: normalized growth

NC(=O)c1ccccc1
inactive: [1] 0.923 | [2] 1.01 | [3] 0.988 | [4] 0.997 | locus YGR229C, strain SMI1, stronger effect = lower value 1.04 | locus YNL153C, strain GIM3, stronger effect = lower value 1.01 | [5] 0.972 | [6] 0.979 | [7] 0.997 | [8] 0.952

O=C(O)c1cc[c]([Hg][Cl])cc1
active: [1] 0.825 | [3] 0.757 | [4] 0.339 | [6] 0.731 | [8] 0.77
inactive: [2] 1.01 | locus YDR150W, strain NUM1, stronger effect = lower value 1 | locus YDR363W, strain ESC2, stronger effect = lower value 0.943 | locus YMR307W, strain GAS1, stronger effect = lower value 0.981 | locus YNL128W, strain TEP1, stronger effect = lower value 0.955 | [5] 0.918 | [7] 0.948 | locus YNL322C, strain KRE1, stronger effect = lower value 1.01 | locus YPL055C, strain LGE1, stronger effect = lower value 0.961

O=C(O)c1ccccc1
active: locus YLR113W, strain HOG1, stronger effect = lower value 0.78 | locus YOR231W, strain MKK1, stronger effect = lower value 0.86
inactive: locus YAL021C, strain ccr4, stronger effect = lower value 0.97 | locus YAL026C, strain drs2, stronger effect = lower value 0.962 | locus YAL030W, strain snc1, stronger effect = lower value 0.977 | locus YBL061C, strain skt5, stronger effect = lower value 0.975 | locus YBR009C, strain hhf1, stronger effect = lower value 0.981 | locus YBR023C, strain chs3, stronger effect = lower value 0.981 | locus YBR171W, strain sec66, stronger effect = lower value 0.957 | locus YBR231C, strain swc5, stronger effect = lower value 0.974 | locus YBR279W, strain paf1, stronger effect = lower value 0.981 | locus YCL011C, strain gbp2, stronger effect = lower value 0.954 | locus YCL016C, strain dcc1, stronger effect = lower value 0.962 | locus YCL061C, strain MRC1, stronger effect = lower value 0.966 | locus YCL069W, strain vba3, stronger effect = lower value 0.986 | locus YCR088W, strain abp1, stronger effect = lower value 0.996 | locus YDL005C, strain med2, stronger effect = lower value 0.973 | locus YDL040C, strain nat1, stronger effect = lower value 0.994 | locus YDR001C, strain nth1, stronger effect = lower value 0.973 | locus YDR069C, strain doa4, stronger effect = lower value 0.958 | locus YDR137W, strain rgp1, stronger effect = lower value 0.975 | locus YDR159W, strain sac3, stronger effect = lower value 0.966 | locus YDR195W, strain ref2 1.02 | locus YDR297W, strain sur2, stronger effect = lower value 0.979 | locus YDR334W, strain swr1, stronger effect = lower value 0.911 | locus YDR335W, strain msn5, stronger effect = lower value 0.976 | locus YDR392W, strain spt3, stronger effect = lower value 0.962 | locus YEL003W, strain gim4, stronger effect = lower value 0.988 | locus YEL037C, strain rad23, stronger effect = lower value 0.988 | locus YEL061C, strain CIN8 (second series), stronger effect = lower value 0.971 | locus YER015W, strain faa2, stronger effect = lower value 0.987 | locus YER016W, strain bim1, stronger effect = lower value 0.983 | locus YER111C, strain swi4, stronger effect = lower value 0.971 | locus YER155C, strain BEM2 (second series), stronger effect = lower value 0.962 | locus YFR010W, strain ubp6, stronger effect = lower value 0.958 | locus YGL167C, strain pmr1, stronger effect = lower value 0.956 | locus YGL173C, strain kem1, stronger effect = lower value 0.956 | locus YGL227W, strain vid30, stronger effect = lower value 0.97 | locus YGL240W, strain doc1, stronger effect = lower value 0.959 | locus YGL253W, strain hxk2, stronger effect = lower value 0.965 | locus YHR013C, strain ard1, stronger effect = lower value 0.962 | locus YHR027C, strain rpn1, stronger effect = lower value 0.944 | locus YHR030C, strain SLT2, stronger effect = lower value 0.894 | locus YHR079C, strain IRE1, stronger effect = lower value 0.891 | locus YHR142W, strain chs7, stronger effect = lower value 0.928 | locus YJL092W, strain hpr5, stronger effect = lower value 0.966 | locus YJL095W, strain BCK1 (second series), stronger effect = lower value 0.989 | locus YJL095W, strain BCK1, stronger effect = lower value 0.893 | locus YJL115W, strain asf1, stronger effect = lower value 0.945 | locus YJL129C, strain trk1, stronger effect = lower value 0.987 | locus YJL154C, strain vps35, stronger effect = lower value 0.975 | locus YJL164C, strain tpk1, stronger effect = lower value 1 | locus YJL166W, strain qcr8, stronger effect = lower value 0.969 | locus YJL187C, strain SWE1, stronger effect = lower value 0.982 | locus YJR066W, strain TOR1, stronger effect = lower value 0.863 | locus YKL160W, strain elf1, stronger effect = lower value 0.965 | locus YKR026C, strain gcn3, stronger effect = lower value 0.978 | locus YLL001W, strain dnm1, stronger effect = lower value 0.948 | locus YLL026W, stronger effect = lower value 0.982 | locus YLL041C, strain sdh2, stronger effect = lower value 0.966 | locus YLR027C, strain aat2, stronger effect = lower value 0.967 | locus YLR221C, strain rsa3, stronger effect = lower value 0.927 | locus YLR258W, strain gsy2, stronger effect = lower value 0.989 | locus YLR262C, strain YPT6 (second series), stronger effect = lower value 0.998 | locus YLR320W, strain mms22, stronger effect = lower value 0.943 | locus YLR342W, strain FKS1, stronger effect = lower value 0.972 | locus YLR357W, strain rsc2, stronger effect = lower value 0.969 | locus YLR370C, strain arc18, stronger effect = lower value 0.949 | locus YLR384C, strain iki3, stronger effect = lower value 0.958 | locus YML120C, strain ndi1, stronger effect = lower value 0.948 | locus YMR058W, strain fet3, stronger effect = lower value 0.951 | locus YMR125W, strain sto1, stronger effect = lower value 0.98 | locus YMR129W, stronger effect = lower value 0.988 | locus YMR205C, strain PFK2, stronger effect = lower value 0.967 | locus YMR231W, strain pep5, stronger effect = lower value 0.987 | locus YNL071W, strain lat1, stronger effect = lower value 0.988 | locus YNL183C, strain NPR1, stronger effect = lower value 0.84 | locus YNL209W, strain ssb2, stronger effect = lower value 0.975 | locus YNL248C, strain rpa49, stronger effect = lower value 0.966 | locus YNL322C, strain KRE1 (second series), stronger effect = lower value 0.933 | locus YNR049C, strain mso1, stronger effect = lower value 0.955 | locus YOR001W, strain rrp6, stronger effect = lower value 0.965 | locus YOR070C, strain gyp1, stronger effect = lower value 0.985 | locus YOR080W, strain dia2, stronger effect = lower value 0.963 | locus YOR083W, strain WHI5, stronger effect = lower value 0.961 | locus YOR106W, strain vam3, stronger effect = lower value 0.923 | locus YOR265W, strain rbl2, stronger effect = lower value 0.981 | locus YOR270C, strain vph1, stronger effect = lower value 0.98 | locus YOR290C, strain snf2, stronger effect = lower value 0.907 | locus YPL051W, strain arl3, stronger effect = lower value 0.989 | locus YPL078C, strain atp4, stronger effect = lower value 0.974 | locus YPL106C, strain sse1, stronger effect = lower value 0.962 | locus YPL240C, strain hsp82, stronger effect = lower value 0.996 | locus YPL256C, strain CLN2, stronger effect = lower value 0.855
